Records with an inconclusive call do not appear. The source made the active and inactive calls.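 How the source made its calls, unless noted: active means normalized viability below 100% at a tested concentration; inactive means the rest.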
Experiments:
[1] = growth inhibition of DIPG glioma cells, dose response, cell-based, SU-DIPG-XVII, MIPE5.0, CellTiter-Glo, qHTS (AID 1347060; cut-off not given, nearly all actives have AC50 up to about 26 µM;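 on AC50: cells exposed to compound for 48 hours before viability readout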); settings: SU-DIPG-XVII viability, CellTiter-Glo ATP luminescence
[2] = growth inhibition of DIPG glioma cells, dose response, cell-based, SU-DIPG-XIII, MIPE4.0, CellTiter-Glo, qHTS (AID 1347061; cut-off not given, nearly all actives have AC50 up to about 37 µM;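 further: cells exposed to compound for 48 hours before readout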); settings: SU-DIPG-XIII viability, CellTiter-Glo ATP luminescence
[3] = growth inhibition of DIPG glioma cells, dose response, cell-based, JHH-DIPG-1, MIPE4.0, CellTiter-Glo, qHTS (AID 1347062; cut-off not given, nearly all actives have AC50 up to about 27 µM;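 on AC50: cells exposed to compound for two days before readout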); settings: JHH-DIPG-1 viability, CellTiter-Glo ATP luminescence
[4] = growth inhibition of DIPG glioma cells, dose response, cell-based, SU-DIPG-IV, MIPE4.0, CellTiter-Glo, qHTS (AID 1347063; cut-off not given, nearly all actives have AC50 up to about 30 µM;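 further: compound exposure lasted 48 hours before the viability readout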); settings: SU-DIPG-IV viability, CellTiter-Glo ATP luminescence
[5] = growth inhibition of DIPG glioma cells, dose response, cell-based, SU-DIPG-XIII, MIPE5.0, CellTiter-Glo, qHTS (AID 1347064; cut-off not given, nearly all actives have AC50 up to about 23 µM;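 on AC50: cells exposed to compound for 48 hours before the viability read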); settings: SU-DIPG-XIII viability, CellTiter-Glo ATP luminescence
[6] = viability loss in pontine glioma line – cell-based, SU-DIPG-XXV, MIPE5.0, CellTiter-Glo, qHTS, dose response (AID 1347065; cut-off not given, nearly all actives have AC50 up to about 26 µM;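 further: cells exposed to compound for 48 hours before ATP readout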); settings: CellTiter-Glo ATP luminescence
[7] = SU-DIPG-VI glioma cell viability, MIPE4.0 library, CellTiter-Glo luminescence, qHTS (AID 1347066; cut-off not given, nearly all actives have AC50 up to about 30 µM;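 further: cells exposed to compound for 48 hours before readout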); settings: CellTiter-Glo ATP luminescence
[8] = JHH-DIPG-1 glioma cell viability, MIPE5.0 library, CellTiter-Glo luminescence, qHTS (AID 1347067; cut-off not given, nearly all actives have AC50 up to about 26 µM;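 further: cells exposed to compound for 48 hours before readout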); settings: JHH-DIPG-1 glioma viability, CellTiter-Glo ATP luminescence
[9] = SU-DIPG-XXV glioma cell viability, MIPE5.0 library, qHTS (AID 1347068; cut-off not given, nearly all actives have IC50 up to about 30 µM;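 on IC50: cells exposed to compound for 48 hours before viability readout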)
[10] = ovarian cancer cell viability with rucaparib, profiling panel, oncology-focused library, rucaparib conditional (AID 1508598); settings: patient-derived ovarian cancer cells, CellTiter-Glo viability, 144 h, stronger effect = lower value
[11] = modifiers of HSF1 nuclear foci, imaging, Selleck Cancer Library (AID 1347162; in the data active means plate-normalised HSF1 focus index below about 0.46); settings: human cells, at 10 µM; SSMD: measured here: HSF1 foci SSMD mean; cell count: measured here: cell number; plate-normalised HSF1 focus index: stronger effect = lower value
[12] = sensitizers of A549 cells to miR-34 induction, primary screen, imaging, A549 dox-inducible miR-34, nuclei and caspase counts (AID 1347080;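 active means compounds whose cell count with miR-34 switched on is under 0.7 times the count with it off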); settings: A549 miR-34 inducible, Hoechst nuclei count, 48 h
[13] = survival rescue of mitochondrial mutant cells in low glucose, primary screen, MELAS cybrids, Rieske KO mouse fibroblasts, CellTiter-Glo (AID 1508586;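 active means mean z-score across replicates of 1.96 or higher in either the MELAS or the Rieske mutant cell line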;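 further: z relative to plate mean and SD of compound and empty wells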)
[14] = at 0.000305 µM, OCI-C5x cells, with rucaparib 10 µM, 100% = cells with rucaparib alone
[15] = at 0.000305 µM, OCI-C5x cells, without rucaparib
[16] = at 0.000305 µM, OCI-P5x cells, with rucaparib 20 µM, 100% = cells with rucaparib alone
[17] = at 0.000305 µM, OCI-P5x cells, without rucaparib
[18] = at 0.00122 µM, OCI-C5x cells, with rucaparib 10 µM, 100% = cells with rucaparib alone
[19] = at 0.00122 µM, OCI-C5x cells, without rucaparib
[20] = at 0.00122 µM, OCI-P5x cells, with rucaparib 20 µM, 100% = cells with rucaparib alone
[21] = at 0.00122 µM, OCI-P5x cells, without rucaparib
[22] = at 0.00488 µM, OCI-C5x cells, with rucaparib 10 µM, 100% = cells with rucaparib alone
[23] = at 0.00488 µM, OCI-C5x cells, without rucaparib
[24] = at 0.00488 µM, OCI-P5x cells, with rucaparib 20 µM, 100% = cells with rucaparib alone
[25] = at 0.00488 µM, OCI-P5x cells, without rucaparib
[26] = at 0.0195 µM, OCI-C5x cells, with rucaparib 10 µM, 100% = cells with rucaparib alone
[27] = at 0.0195 µM, OCI-C5x cells, without rucaparib
[28] = at 0.0195 µM, OCI-P5x cells, with rucaparib 20 µM, 100% = cells with rucaparib alone
[29] = at 0.0195 µM, OCI-P5x cells, without rucaparib
[30] = at 0.0781 µM, OCI-C5x cells, with rucaparib 10 µM, 100% = cells with rucaparib alone
[31] = at 0.0781 µM, OCI-C5x cells, without rucaparib
[32] = at 0.0781 µM, OCI-P5x cells, with rucaparib 20 µM, 100% = cells with rucaparib alone
[33] = at 0.0781 µM, OCI-P5x cells, without rucaparib
[34] = at 0.313 µM, OCI-C5x cells, with rucaparib 10 µM, 100% = cells with rucaparib alone
[35] = at 0.313 µM, OCI-C5x cells, without rucaparib
[36] = at 0.313 µM, OCI-P5x cells, with rucaparib 20 µM, 100% = cells with rucaparib alone
[37] = at 0.313 µM, OCI-P5x cells, without rucaparib
[38] = at 1.25 µM, OCI-C5x cells, with rucaparib 10 µM, 100% = cells with rucaparib alone
[39] = at 1.25 µM, OCI-C5x cells, without rucaparib
[40] = at 1.25 µM, OCI-P5x cells, with rucaparib 20 µM, 100% = cells with rucaparib alone
[41] = at 1.25 µM, OCI-P5x cells, without rucaparib
[42] = at 5 µM, OCI-C5x cells, with rucaparib 10 µM, 100% = cells with rucaparib alone
[43] = at 5 µM, OCI-C5x cells, without rucaparib
[44] = at 5 µM, OCI-P5x cells, with rucaparib 20 µM, 100% = cells with rucaparib alone
[45] = at 5 µM, OCI-P5x cells, without rucaparib

Cc1cc(Nc2cc(N3CCN(C)CC3)nc(/C=C/c3ccccc3)n2)n[nH]1
inactive: viability [10, 14] 120% | viability [10, 15] 103% | viability [10, 16] 101% | viability [10, 18] 106% | viability [10, 19] 107% | viability [10, 20] 110% | viability [10, 21] 108% | viability [10, 22] 113% | viability [10, 23] 104% | viability [10, 24] 118% | viability [10, 25] 114% | viability [10, 26] 115% | viability [10, 27] 116% | viability [10, 28] 109% | viability [10, 29] 107% | viability [10, 30] 110% | viability [10, 32] 103% | viability [10, 33] 107% | viability [10, 34] 110% | viability [10, 35] 112%
active: AC50 [1] 1.05 µM | AC50 [2] 12.1 µM | AC50 [3] 27 µM | AC50 [4] 13.6 µM | AC50 [5] 2.09 µM | AC50 [6] 1.05 µM | AC50 [7] 13.6 µM | AC50 [8] 4.68 µM | IC50 [9] 2.63 µM | viability [10, 17] 97.8% | viability [10, 31] 95.9% | viability [10, 36] 87.9% | viability [10, 37] 93.6% | viability [10, 38] 90.9% | viability [10, 39] 93.3% | viability [10, 40] 74% | viability [10, 41] 56.9% | viability [10, 42] 95.4% | viability [10, 43] 54.2% | viability [10, 44] 3.53% | viability [10, 45] 6.43%

CN(C)C[C@@H]1CCn2cc(c3ccccc32)C2=C(C(=O)NC2=O)c2cn(c3ccccc23)CCO1
inactive: plate-normalised HSF1 focus index [11] 1.24
3.92: SSMD [11]
active: AC50 [1] 26.3 µM | AC50 [2] 16.6 µM | AC50 [3] 29.6 µM | AC50 [4] 16.6 µM | AC50 [5] 9.34 µM | AC50 [6] 18.6 µM | AC50 [7] 13.2 µM | AC50 [8] 7.42 µM
6860: cell count [11]

CCOc1ccn(-c2ccc(F)cc2)c(=O)c1C(=O)Nc1ccc(Oc2ccnc(N)c2Cl)c(F)c1
7130: cell count [11]
4210: cell count ([12]; measured here: total cells without miR-34 induction)
2.9: SSMD [11]
0.507: fold change ([12]; measured here: relative caspase fold change +Dox/-Dox)
active: AC50 [4] 18.7 µM | AC50 [6] 11.8 µM | viability [10, 20] 99.9% | viability [10, 36] 91.8% | viability [10, 40] 88.6% | viability [10, 41] 97.3% | viability [10, 44] 65.2% | viability [10, 45] 96.2%
5080: cell count ([12]; measured here: total cells with miR-34 induction, stronger effect = lower value)
-0.0407: z-score ([13]; Rieske KO mouse fibroblast survival, CellTiter-Glo 72 h)
inactive: outcome [1] | outcome [2] | outcome [3] | outcome [5] | outcome [7] | outcome [9] | fold change ([12]; stronger effect = lower value, cell number ratio, induced over uninduced) 1.21 | plate-normalised HSF1 focus index [11] 1.11 | z-score ([13]; MELAS cybrid survival, CellTiter-Glo 48 h, stronger effect = higher value) -0.348 | viability [10, 14] 118% | viability [10, 15] 124% | viability [10, 16] 109% | viability [10, 17] 129% | viability [10, 18] 125% | viability [10, 19] 134% | viability [10, 21] 120% | viability [10, 22] 113% | viability [10, 23] 120% | viability [10, 24] 103% | viability [10, 25] 117% | viability [10, 26] 116% | viability [10, 27] 118% | viability [10, 28] 101% | viability [10, 29] 114% | viability [10, 30] 110% | viability [10, 31] 138% | viability [10, 32] 107% | viability [10, 33] 116% | viability [10, 34] 129% | viability [10, 35] 128% | viability [10, 37] 106% | viability [10, 38] 135% | viability [10, 39] 120% | viability [10, 42] 133% | viability [10, 43] 135%

Reference: PubChem BioAssay
